According to ChEMBL document CHEMBL4513149, “CO-ADD screening of MMV (CH) - MMV compounds” (2021):
Results with a measured potency or affinity are listed apart.

Key:
Staphylococcus aureus = conditions: Concentration 20 uM; ASSAY_TEST Inhibition of Bacterial Growth; detection method Absorption (OD600); MEDIA CAMHB; plate type 384well; NBS; CORNING #3640; time 18 hr
Escherichia coli = conditions: Concentration 20 uM; ASSAY_TEST Inhibition of Bacterial Growth; detection method Absorption (OD600); MEDIA CAMHB; plate type 384well; NBS; CORNING #3640; time 18 hr

CS(=O)(=O)c1ccccc1C(=O)N(Cc1ccccc1)c1ccccc1 was tested, and the Inhibition (Staphylococcus aureus) was 14.37% and the Inhibition (Escherichia coli) was 5.13%.
For Cc1cc(Nc2ccncc2)n2nc(C)c(-c3ccccc3Cl)c2n1, the Inhibition (Staphylococcus aureus) was 12.68% and the Inhibition (Escherichia coli) was 7.54%.
With COC(=O)c1c(NC(=O)c2c(F)c(F)c(F)c(F)c2F)sc2c1CCCCC2 the Inhibition (Staphylococcus aureus) was 13.36% and the Inhibition (Escherichia coli) was 6.57%.
Work on Cl.NCCCC(N)(C(=O)O)C(F)F.O (stereo not given) [EFLORNITHINE HYDROCHLORIDE] yielded an Inhibition (Staphylococcus aureus) of 10.2% and an Inhibition (Escherichia coli) of -2.06%.
Compound Clc1ccc(CCNc2cc(-c3ccccc3)nc3ncnn23)cc1 has an Inhibition (Staphylococcus aureus) of 16.06% and an Inhibition (Escherichia coli) of 4.96%.
Cc1ccc2nc(Cl)c(CNCc3cccs3)cc2c1 was tested, and the Inhibition (Staphylococcus aureus) was 2.71% and the Inhibition (Escherichia coli) was -1.94%.
Cc1cc(OCC(=O)NCc2ccccc2)c2cc(Br)ccc2n1 gave an Inhibition (Staphylococcus aureus) of 11.48% and an Inhibition (Escherichia coli) of 7.85%.
For COc1cc(NC(=O)Cc2nn(C)c(=O)c3ccccc23)ccc1Cl, the Inhibition (Staphylococcus aureus) was 23.8% and the Inhibition (Escherichia coli) was 11.61%.
Compound O=C(C1CCCCC1)N1CC(=O)N2CCc3ccccc3C2C1 (stereo not given) [PRAZIQUANTEL] has an Inhibition (Staphylococcus aureus) of 18.11% and an Inhibition (Escherichia coli) of 6.83%.
With CS(=O)(=O)c1cccc(-c2cnc3[nH]cc(-c4ccc(CCC(=O)O)cc4)c3c2)c1 the Inhibition (Staphylococcus aureus) was 21.11% and the Inhibition (Escherichia coli) was 7.22%.
Compound Cc1ccccc1CN1CCC(O)(c2ccc(Cl)c(C(F)(F)F)c2)CC1 has an Inhibition (Staphylococcus aureus) of 17.37% and an Inhibition (Escherichia coli) of 4.77%.
For O=C(Nc1nc(-c2ccccn2)cs1)c1cncn1-c1ccccc1, the Inhibition (Staphylococcus aureus) was 8.38% and the Inhibition (Escherichia coli) was 5.73%.
O=C(NCCc1ccn(-c2ccccc2)n1)C1CCCCC1 was tested, and the Inhibition (Staphylococcus aureus) was 6.55% and the Inhibition (Escherichia coli) was 2.39%.
With O=C(NC1CC1)c1ccc(N2CCC(Cc3ccccc3)CC2)nc1 the Inhibition (Staphylococcus aureus) was 20.17% and the Inhibition (Escherichia coli) was 11.23%.
Compound Cc1cc(C(=O)Nc2cnn(Cc3ccc(Cl)cc3Cl)c2)no1 has an Inhibition (Staphylococcus aureus) of 4.82% and an Inhibition (Escherichia coli) of 8.52%.
O=C1Nc2ccc(Br)cc2C12NCCc1c2[nH]c2ccccc12 (stereo not given) showed an Inhibition (Staphylococcus aureus) of 8.87% and an Inhibition (Escherichia coli) of 4.53%.
Compound CC1COC2(CCN(c3nc(=O)c4cc(C(F)(F)F)cc([N+](=O)[O-])c4s3)CC2)O1 (stereo not given) has an Inhibition (Staphylococcus aureus) of 16.17% and an Inhibition (Escherichia coli) of 4.14%.
c1ccc2c(c1)CN(CC1CC1)CC1(CCN(Cc3c[nH]c4cnccc34)CC1)O2 gave an Inhibition (Staphylococcus aureus) of 14.8% and an Inhibition (Escherichia coli) of 1.67%.
In the case of Nc1ncnc2c1ncn2C[C@@H](O)[C@@H](O)C(=O)O [ERITADENINE], the Inhibition (Staphylococcus aureus) is reported as 13.9% and the Inhibition (Escherichia coli) is reported as 8.78%.
With O=C(CCC1CCCCC1)Nc1cccc(-c2nnc(-c3ccco3)o2)c1 the Inhibition (Staphylococcus aureus) was 8.68% and the Inhibition (Escherichia coli) was 8.91%.
In the case of CCCc1ccc(S(=O)(=O)Nc2ccc(CN3CCN(CC4CC4)CC3)cc2)cc1, the Inhibition (Staphylococcus aureus) is reported as 18.92% and the Inhibition (Escherichia coli) is reported as 6.87%.
Work on CC(=O)Nc1ccc(-c2noc(CC3CCCN(Cc4cccc(F)c4C)C3)n2)cc1 (stereo not given) yielded an Inhibition (Staphylococcus aureus) of 14.07% and an Inhibition (Escherichia coli) of 3.97%.
Compound CNC(=O)C1Cc2c([nH]c3cc(Cl)ccc23)C2(CCN(CCc3ccccc3)CC2)N1 (stereo not given) has an Inhibition (Staphylococcus aureus) of 24.47% and an Inhibition (Escherichia coli) of 9.53%.
CN1CCC(NCc2cccc(-c3ccc(S(=O)(=O)NCc4ccccc4)cc3)c2)CC1 was tested, and the Inhibition (Staphylococcus aureus) was 14.84% and the Inhibition (Escherichia coli) was 4.63%.
Work on CCCCOC(=O)Nc1cc2nc(C3CCCCC3)[nH]c2cc1N1CCCC1 yielded an Inhibition (Staphylococcus aureus) of 9.54% and an Inhibition (Escherichia coli) of -0.47%.
COc1cccc(NC(=O)c2c(NC(=O)c3cccnc3)sc3c2CCC3)c1 was tested, and the Inhibition (Staphylococcus aureus) was 17.01% and the Inhibition (Escherichia coli) was 4.69%.
For O=C(NC1CCN(c2ccnc3ccccc23)C1)c1cccc(C(F)(F)F)c1 (stereo not given), the Inhibition (Staphylococcus aureus) was 10.7% and the Inhibition (Escherichia coli) was 9.38%.
Work on COc1cc(OC)cc(C(=O)NCC2Cc3cc(Cl)cc(-c4ccncc4)c3O2)c1 (stereo not given) yielded an Inhibition (Staphylococcus aureus) of 16.01% and an Inhibition (Escherichia coli) of 10.63%.
For CCN(CC)C(=O)N1CCN(C)CC1 [DIETHYLCARBAMAZINE], the Inhibition (Staphylococcus aureus) was 20.12% and the Inhibition (Escherichia coli) was 7.97%.
In the case of CCc1ccccc1-n1c(C)cn2c3c(=O)n(C(C(=O)OC)C(C)C)c(=O)n(C)c3nc12 (stereo not given), the Inhibition (Staphylococcus aureus) is reported as 5.27% and the Inhibition (Escherichia coli) is reported as 7.91%.
Compound COc1ccc(C(=N)N)cc1-c1cn(-c2ccc(C(=N)N)cc2)nn1.Cl.Cl has an Inhibition (Staphylococcus aureus) of 4.09% and an Inhibition (Escherichia coli) of 2.37%.
In the case of COc1cccc(OC)c1C(=O)Nc1ccc(Cl)c(-c2nc3ccccc3s2)c1, the Inhibition (Staphylococcus aureus) is reported as 3.55% and the Inhibition (Escherichia coli) is reported as -2.89%.
Compound CNc1cc(C)nc(C2CN(C(=O)c3n[nH]c4ccccc34)CCO2)c1 (stereo not given) has an Inhibition (Staphylococcus aureus) of 17.74% and an Inhibition (Escherichia coli) of 10.11%.
CC1CC1C(=O)NC1CCN(CC2(c3ccccc3)CCCCC2)CC1 (stereo not given) gave an Inhibition (Staphylococcus aureus) of 14.54% and an Inhibition (Escherichia coli) of 6.55%.
With N#Cc1nc(-c2ccccc2)oc1S(=O)(=O)c1ccc(Cl)cc1 the Inhibition (Staphylococcus aureus) was 8.62% and the Inhibition (Escherichia coli) was 6.48%.
Cc1cc(C)n2nc(C(=O)Nc3cc(C(F)(F)F)ccc3N3CCOCC3)nc2n1 was tested, and the Inhibition (Staphylococcus aureus) was 13.59% and the Inhibition (Escherichia coli) was 10.47%.
Cc1cccc(-c2nc(Nc3ccncn3)c3sccc3n2)n1 was tested, and the Inhibition (Staphylococcus aureus) was 21.43% and the Inhibition (Escherichia coli) was 8.12%.
Compound Cl.c1ccc(C[C@@H]2CN(c3nccc(Oc4ccc(-n5ccnc5)cc4)n3)CCN2)cc1 has an Inhibition (Staphylococcus aureus) of 21.29% and an Inhibition (Escherichia coli) of 8.76%.
CN1CCN(S(=O)(=O)c2ccc(-c3ccc4c(Nc5ccc6nn[nH]c6c5)ccnc4c3)cc2)CC1 gave an Inhibition (Staphylococcus aureus) of 10.46% and an Inhibition (Escherichia coli) of -0.24%.
Work on CCCCc1ccc(NC(=O)Nc2ccc(O[C@H]3CCCC[C@@H]3N(C)c3ccccc3)c(F)c2)cc1 yielded an Inhibition (Staphylococcus aureus) of 12.12% and an Inhibition (Escherichia coli) of 9.29%.
O=C(C1CCN(c2nnc(-n3cccc3)s2)CC1)N1CCC(Cc2ccccc2)CC1 gave an Inhibition (Staphylococcus aureus) of 17.77% and an Inhibition (Escherichia coli) of 6.98%.
Cc1cc(C)c2cc(C(=O)NC3CCCCCCC3)[nH]c2c1 gave an Inhibition (Staphylococcus aureus) of 16.44% and an Inhibition (Escherichia coli) of 7.15%.
CCNC(=O)C(C)Nc1nc(-c2cccnc2)nc2sc(C)c(C)c12 (stereo not given) gave an Inhibition (Staphylococcus aureus) of 4.74% and an Inhibition (Escherichia coli) of 10.74%.
Work on COc1ccccc1CNC(=O)c1cc(C2CC2)nc2c1cnn2C(C)C yielded an Inhibition (Staphylococcus aureus) of 13.79% and an Inhibition (Escherichia coli) of -2.58%.
O=C1[C@@H](Oc2ccccc2)[C@@H](c2ccc(Cl)cc2)N1CCn1cnc2c(NCc3ccccc3)ncnc21 showed an Inhibition (Staphylococcus aureus) of -4.13% and an Inhibition (Escherichia coli) of 1.08%.
COc1ccc(-c2nc(-c3cccc(NC(=O)Cc4ccc(F)cc4)c3)no2)cc1OC showed an Inhibition (Staphylococcus aureus) of 22.17% and an Inhibition (Escherichia coli) of 8.52%.
Work on Nc1ccc(C(=O)Nc2ccc(-c3nc4ccccc4o3)cc2)cc1 yielded an Inhibition (Staphylococcus aureus) of 11.63% and an Inhibition (Escherichia coli) of 11.29%.
Work on Cc1ccc2[nH]c3c(NCCN(C)C)ncnc3c2c1 yielded an Inhibition (Staphylococcus aureus) of 20.13% and an Inhibition (Escherichia coli) of 7.48%.
Compound O=C(c1cc2ccccc2o1)N1CCN(Cc2ccc3c(c2)OCO3)CC1 has an Inhibition (Staphylococcus aureus) of 8.69% and an Inhibition (Escherichia coli) of 11.22%.
With COc1ccc(C2=NCCN2)cc1-c1cn(-c2cccc(C3=NCCN3)c2)nn1.O=C(O)C(F)(F)F.O=C(O)C(F)(F)F the Inhibition (Staphylococcus aureus) was 20.97% and the Inhibition (Escherichia coli) was 10.7%.
